Results on six molecules are retold here after PubChem BioAssay (NCATS).

Inconclusive results are not listed. Where a call stands in place of a potency, no number is given. A number with no mark means an inactive call. The source made the active and inactive calls. Calls come from the whole dose curve; as a rule, active = well fitted cell-killing curve with a large enough effect; inconclusive = small, poorly fitted or top-dose-only effect; inactive = flat fitted curve, though single readings scatter.
Potency is the fitted concentration of half-maximal effect.

The nature of this test: Cellular viability qHTS for adrenocortical cancer (ACC) cell line NCI-H295R (AID 1963990). Note: nearly all actives have a fitted effect of over 60% in size. Conditions: CellTiter-Glo ATP luminescence, 48 h; series mostly up to 46.1 µM. The method, boiled down:
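Luminescent ATP read-out (CellTiter-Glo, 20 min RT) after 48 h drug exposure of NCI-H295R cells; a titration up to 46 uM final. Data normalized to doxorubicin (100% inhibition) and DMSO (0%); 4-parameter fit gives IC50, max response.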
Background: Quantitative high-throughput screening tests each substance at several concentrations.
As to `C[C@]1(C(=O)N(CCCC(=O)O)Cc2cccc(Cl)c2)CCN1C(=O)c1csc2ccccc12`, the Potency result was “inactive”. Consider `NC(N)=NCCN1CCCCCCC1`, for which the activity change, negative = viability loss was 7.14% [at 0.587 µM]. As for `Cc1ccc(NC(=O)NCc2ccc3c(c2)CN(C2CCC(=O)NC2=O)C3=O)cc1Cl` (stereo unspecified), the Potency was 25.1 nM (active). Still for that read-out and setting: as for `CCN1CCC[C@H]1CNC(=O)c1c(OC)ccc(Br)c1OC`, the entry is “inactive”; as for `Cc1cccc(-c2[nH]c(CNc3ccccc3F)nc2-c2ccc3ncnn3c2)n1`, “inactive”; as for `CC(=O)OCC(=O)[C@@]1(O)CC[C@H]2[C@@H]3CCC4=CC(=O)C=C[C@]4(C)[C@@]3(F)[C@@H](O)C[C@@]21C`, “inactive”.
